# Assay results reported in the supplement of paper PMC4466140.
# Columns and labels:
# Experiment in all cases: SPOT peptide array binding signal intensity (averaged, normalized) (arbitrary units (background-subtracted, floor 0; scale differs between SH3 domains)); higher = stronger binding of the SH3 domain to the peptide
# [1] = target: AgAbp1
# Method in brief: (§1)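 Binding signal refers to normalized, background-subtracted spot intensity averaged over replicates, expressed in arbitrary units that differ between domains. GST-fused SH3 domains from four yeast species were incubated at 10 μg/ml overnight at 4°C on cellulose membranes of synthetic 15-mer peptides with cysteines replaced by serines. Bound protein was detected with anti-GST antibody, an HRP anti-mouse secondary and luminol, and quantified with Genespotter.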
# [2] = target: AgBbc1
# Method in brief: as §1
# [3] = target: AgBem1-D1
# Method in brief: as §1
# [4] = target: AgBzz1-D1
# Method in brief: as §1
# [5] = target: AgBzz1-D2
# Method in brief: as §1
# [6] = target: AgCyk3
# Method in brief: as §1
# [7] = target: AgFus1
# Method in brief: as §1
# [8] = target: AgHof1
# Method in brief: as §1
# [9] = target: AgHse1
# Method in brief: as §1
# [10] = target: AgLsb1
# Method in brief: as §1
# [11] = target: AgLsb4
# Method in brief: as §1
# [12] = target: AgMyo5
# Method in brief: as §1
# [13] = target: AgNbp2
# Method in brief: as §1
# [14] = target: AgRvs167
# Method in brief: as §1
# [15] = target: AgSho1
# Method in brief: as §1
# [16] = target: AgSla1-D1-D2
# Method in brief: as §1
# [17] = target: AgSla1-D3
# Method in brief: as §1
# [18] = target: CaAbp1-D1
# Method in brief: as §1
# [19] = target: CaAbp1-D2
# Method in brief: as §1
# [20] = target: CaBbc1
# Method in brief: as §1
# [21] = target: CaBem1-D1
# Method in brief: as §1
# [22] = target: CaBzz1-D1
# Method in brief: as §1
# [23] = target: CaBzz1-D2
# Method in brief: as §1
# [24] = target: CaCyk3
# Method in brief: as §1
# [25] = target: CaFus1
# Method in brief: as §1
# [26] = target: CaHof1
# Method in brief: as §1
# [27] = target: CaHse1
# Method in brief: as §1
# [28] = target: CaLsb1
# Method in brief: as §1
# [29] = target: CaLsb4
# Method in brief: as §1
# [30] = target: CaMyo5
# Method in brief: as §1
# [31] = target: CaNbp2
# Method in brief: as §1
# [32] = target: CaRvs167
# Method in brief: as §1
# [33] = target: CaRvs167-3
# Method in brief: as §1
# [34] = target: CaSho1
# Method in brief: as §1
# [35] = target: CaSla1-D1-D2
# Method in brief: as §1
# [36] = target: CaSla1-D3
# Method in brief: as §1
# [37] = target: ScAbp1
# Method in brief: as §1
# [38] = target: ScBbc1
# Method in brief: as §1
# [39] = target: ScBem1-D1
# Method in brief: as §1
# [40] = target: ScBzz1-D1
# Method in brief: as §1
# [41] = target: ScBzz1-D2
# Method in brief: as §1
# [42] = target: ScCyk3
# Method in brief: as §1
# [43] = target: ScFus1
# Method in brief: as §1
# [44] = target: ScHof1
# Method in brief: as §1
# [45] = target: ScHse1
# Method in brief: as §1
# [46] = target: ScLsb1
# Method in brief: as §1
# [47] = target: ScLsb2
# Method in brief: as §1
# [48] = target: ScLsb3
# Method in brief: as §1
# [49] = target: ScLsb4
# Method in brief: as §1
# [50] = target: ScMyo3
# Method in brief: as §1
# [51] = target: ScMyo5
# Method in brief: as §1
# [52] = target: ScNbp2
# Method in brief: as §1
# [53] = target: ScPex13
# Method in brief: as §1
# [54] = target: ScRvs167
# Method in brief: as §1
# [55] = target: ScSho1
# Method in brief: as §1
# [56] = target: ScSla1-D1-D2
# Method in brief: as §1
# [57] = target: ScSla1-D3
# Method in brief: as §1
# [58] = target: SpAbp1-D1
# Method in brief: as §1
# [59] = target: SpBbc1
# Method in brief: as §1
# [60] = target: SpBzz1-D1
# Method in brief: as §1
binder,measurement,setting,value
RAPPPVPKKPSSRIA,SPOT peptide array binding signal intensity,[1],8420
same,SPOT peptide array binding signal intensity,[2],1600
same,SPOT peptide array binding signal intensity,[3],51.5
same,SPOT peptide array binding signal intensity,[4],3320
same,SPOT peptide array binding signal intensity,[5],373
same,SPOT peptide array binding signal intensity,[6],≤ 0
same,SPOT peptide array binding signal intensity,[7],≤ 0
same,SPOT peptide array binding signal intensity,[8],415
same,SPOT peptide array binding signal intensity,[9],102
same,SPOT peptide array binding signal intensity,[10],676
same,SPOT peptide array binding signal intensity,[11],48
same,SPOT peptide array binding signal intensity,[12],36.8
same,SPOT peptide array binding signal intensity,[13],3960
same,SPOT peptide array binding signal intensity,[14],230
same,SPOT peptide array binding signal intensity,[15],296
same,SPOT peptide array binding signal intensity,[16],≤ 0
same,SPOT peptide array binding signal intensity,[17],380
same,SPOT peptide array binding signal intensity,[18],2320
same,SPOT peptide array binding signal intensity,[19],4330
same,SPOT peptide array binding signal intensity,[20],1870
same,SPOT peptide array binding signal intensity,[21],12.5
same,SPOT peptide array binding signal intensity,[22],5970
same,SPOT peptide array binding signal intensity,[23],2940
same,SPOT peptide array binding signal intensity,[24],61.5
same,SPOT peptide array binding signal intensity,[25],28.5
same,SPOT peptide array binding signal intensity,[26],≤ 0
same,SPOT peptide array binding signal intensity,[27],1200
same,SPOT peptide array binding signal intensity,[28],0.5
same,SPOT peptide array binding signal intensity,[29],2220
same,SPOT peptide array binding signal intensity,[30],2.5
same,SPOT peptide array binding signal intensity,[31],1040
same,SPOT peptide array binding signal intensity,[32],170
same,SPOT peptide array binding signal intensity,[33],1
same,SPOT peptide array binding signal intensity,[34],94
same,SPOT peptide array binding signal intensity,[35],3890
same,SPOT peptide array binding signal intensity,[36],250
same,SPOT peptide array binding signal intensity,[37],2860
same,SPOT peptide array binding signal intensity,[38],270
same,SPOT peptide array binding signal intensity,[39],9
same,SPOT peptide array binding signal intensity,[40],565
same,SPOT peptide array binding signal intensity,[41],33
same,SPOT peptide array binding signal intensity,[42],7
same,SPOT peptide array binding signal intensity,[43],1
same,SPOT peptide array binding signal intensity,[44],1.5
same,SPOT peptide array binding signal intensity,[45],≤ 0
same,SPOT peptide array binding signal intensity,[46],452
same,SPOT peptide array binding signal intensity,[47],1030
same,SPOT peptide array binding signal intensity,[48],4390
same,SPOT peptide array binding signal intensity,[49],52.5
same,SPOT peptide array binding signal intensity,[50],80.5
same,SPOT peptide array binding signal intensity,[51],50.2
same,SPOT peptide array binding signal intensity,[52],5230
same,SPOT peptide array binding signal intensity,[53],869
same,SPOT peptide array binding signal intensity,[54],1400
same,SPOT peptide array binding signal intensity,[55],2740
same,SPOT peptide array binding signal intensity,[56],2100
same,SPOT peptide array binding signal intensity,[57],331
same,SPOT peptide array binding signal intensity,[58],2240
same,SPOT peptide array binding signal intensity,[59],26
same,SPOT peptide array binding signal intensity,[60],2030
